# Results filed as inconclusive are left out. The source made the active and inactive calls. How the source made its calls: active means hit-call score of the fitted dose curve at least 0.9, where 1 is the maximum; inconclusive means response in the unintended direction; inactive means score below 0.9.
# Assays:
# [1] = ATG_XTT_Cytotoxicity: Cytotoxicity Assessment in the Attagene TRANS-FACTORIAL HepG2 Assay (AID 2283584);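 on AC50: cells exposed to compound for 24 h before reading; active means loss of viability signal versus DMSO baseline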
# Procedure, shortened: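 HepG2 human liver cells, transiently transfected with multiple GAL4-UAS reporter units, were dosed and read at 24 h by XTT as cell number. Loss of signal was fitted relative to DMSO negative control baseline.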
# [2] = TOX21_p53_BLA_p2_viability: Viability Assessment in the Tox21 HCT-116 p53 Agonism Beta-lactamase Assay, Phase 2 (AID 2283591);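 further: compound exposure lasted 16 h at 37 °C; actives lower the ATP signal meaning cytotoxicity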
# Procedure, shortened: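 HCT116 p53-bla cells, 4000/well, dosed after 5 h plating (217-fold dilution of DMSO stocks) and incubated 16 h at 37C. Viability taken as cellular ATP by CellTiter-Glo luminescence after 30 min RT; signal loss marks cytotoxicity.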
# [3] = molecular target: Cellular tumor antigen p53 (Homo sapiens) (UniProt P04637); assay: TOX21_p53_BLA_p2_ratio: Tox21 HCT-116 p53 Agonism Beta-lactamase Assay, Ratio, Phase 2 (AID 2283592)
# Procedure, shortened: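 Ratio endpoint: beta-lactamase cleavage of CCF4-AM, blue (460 nm) over green (530 nm). HCT116 reporter line; 16 h treatment, 37C; substrate 2 h RT.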
# [4] = TOX21_p53_BLA_p3_viability: Viability Assessment in the Tox21 HCT-116 p53 Agonism Beta-lactamase Assay, Phase 3 (AID 2283593);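 further: cells exposed to compound for 16 h before reading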
# Procedure, shortened: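 HCT116 cells, 4000/well, dosed 5 h after plating by pin transfer (217-fold dilution from DMSO stock) and incubated 16 h at 37C, 5% CO2. Viability read as ATP luminescence with CellTiter-Glo after 30 min at room temperature.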
# [5] = molecular target: Cellular tumor antigen p53 (Homo sapiens) (UniProt P04637); assay: TOX21_p53_BLA_p3_ratio: Tox21 HCT-116 p53 Agonism Beta-lactamase Assay, Ratio, Phase 3 (AID 2283596)
# Procedure, shortened: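 Cells were seeded at 4000/well, rested 5 h at 37C, then dosed with DMSO compound solutions (217-fold dilution) for 16 h. CCF4-AM substrate was loaded for 2 h at room temperature, and the 460/530 nm emission ratio was fitted for gain of signal versus DMSO.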
# [6] = molecular target: Cellular tumor antigen p53 (Homo sapiens) (UniProt P04637); assay: TOX21_p53_BLA_p5_ratio: Tox21 HCT-116 p53 Agonism Beta-lactamase Assay, Ratio, Phase 5 (AID 2283599)
# Procedure, shortened: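 HCT-116 p53-bla cells (4000/well) plated 5 h, dosed with compound (217-fold DMSO dilution) for 16 h at 37 C; CCF4-AM substrate 2 h at room temperature. Activity is the 460/530 nm emission ratio (405 nm excitation), fitted in gain-of-signal direction versus DMSO.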
# [7] = TOX21_p53_BLA_p5_viability: Viability Assessment in the Tox21 HCT-116 p53 Agonism Beta-lactamase Assay, Phase 5 (AID 2283600)
# Procedure, shortened: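 Luciferase-coupled ATP quantitation of cells treated for 16 h (37C, 5% CO2) with test chemicals delivered in DMSO via a 217-fold dilution; 4000 cells/well; reagent incubated 30 min at room temperature before luminescence reading.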
# [8] = molecular target: Cellular tumor antigen p53 (Homo sapiens) (UniProt P04637); assay: TOX21_p53_BLA_p4_ratio: Tox21 HCT-116 p53 Agonism Beta-lactamase Assay, Ratio, Phase 4 (AID 2283601)
# Procedure, shortened: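 HCT-116 p53 beta-lactamase reporter cells (4000/well) preincubated 5 h, then compound (217-fold dilution of DMSO stock) for 16 h at 37C. CCF4-AM substrate added 2 h at room temperature; 460/530 nm emission ratio fitted upward versus DMSO.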
# [9] = TOX21_p53_BLA_p4_viability: Viability Assessment in the Tox21 HCT-116 p53 Agonism Beta-lactamase Assay, Phase 4 (AID 2283597);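 further: hits lower the luminescence signal meaning cytotoxicity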
# Procedure, shortened: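 Cytotoxicity was inferred from loss of CellTiter-Glo luminescence. HCT116 cells had been dosed with compounds after 5 h plating, incubated 16 h at 37C and 5% CO2, and exposed to the CCF4-AM substrate for 2 h.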
# Sequence of Cellular tumor antigen p53 (Homo sapiens) (P04637 whole entry, looked up): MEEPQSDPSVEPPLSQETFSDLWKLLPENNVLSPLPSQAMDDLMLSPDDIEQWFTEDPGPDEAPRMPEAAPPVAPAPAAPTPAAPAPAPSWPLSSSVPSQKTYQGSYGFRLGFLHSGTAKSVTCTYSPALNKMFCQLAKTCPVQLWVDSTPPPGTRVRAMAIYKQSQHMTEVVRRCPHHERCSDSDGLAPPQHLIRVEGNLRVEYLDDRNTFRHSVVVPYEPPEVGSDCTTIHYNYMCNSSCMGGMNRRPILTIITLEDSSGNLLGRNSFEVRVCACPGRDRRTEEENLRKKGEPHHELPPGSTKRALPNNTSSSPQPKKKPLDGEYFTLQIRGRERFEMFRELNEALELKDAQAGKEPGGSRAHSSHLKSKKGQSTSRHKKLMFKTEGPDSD
compound,measurement,setting,value
CCOP(=S)(OCC)Oc1ccc(Cl)cc1Cl,outcome,[1],inactive
same,outcome,[2],inactive
same,outcome,[3],inactive
same,outcome,[4],inactive
same,outcome,[5],inactive
same,outcome,[6],inactive
same,outcome,[7],inactive
same,outcome,[8],inactive
O=C1C[C@@H]2OCC=C3CN4CC[C@]56c7ccccc7N1[C@H]5[C@H]2[C@H]3C[C@H]46,outcome,[1],inactive
same,outcome,[2],inactive
same,outcome,[3],inactive
same,outcome,[4],inactive
same,outcome,[5],inactive
same,outcome,[9],inactive
same,outcome,[6],inactive
same,outcome,[7],inactive
same,outcome,[8],inactive
COC(=O)Nc1cccc(OC(=O)Nc2cccc(C)c2)c1,outcome,[1],inactive
same,outcome,[2],inactive
same,outcome,[3],inactive
same,outcome,[4],inactive
same,outcome,[5],inactive
same,outcome,[9],inactive
same,outcome,[7],inactive
Cc1cc(C(C)(C)c2ccc(O)c(C)c2)ccc1O,outcome,[1],inactive
same,outcome,[2],inactive
same,AC50,[3],30.2 µM (active)
same,outcome,[5],inactive
same,outcome,[9],inactive
same,outcome,[6],inactive
same,outcome,[7],inactive
same,AC50,[8],41.9 µM (active)
C=CC(=O)OCC(COC(=O)C=C)(COC(=O)C=C)COC(=O)C=C,AC50,[1],73.8 µM (active)
same,AC50,[2],16.6 µM (active)
same,outcome,[3],inactive
same,AC50,[4],57.9 µM (active)
same,outcome,[5],inactive
same,AC50,[9],13.3 µM (active)
same,outcome,[6],inactive
same,AC50,[7],21.3 µM (active)
same,AC50,[8],46.1 µM (active)
CCOP(=S)(OCC)SCSc1cc(Cl)ccc1Cl,outcome,[1],inactive
same,outcome,[2],inactive
same,outcome,[3],inactive
same,outcome,[4],inactive
same,outcome,[7],inactive
ClCCCCl,outcome,[1],inactive
same,outcome,[2],inactive
same,outcome,[3],inactive
same,outcome,[4],inactive
same,outcome,[9],inactive
same,outcome,[6],inactive
same,outcome,[7],inactive
O=[N+]([O-])c1cccc2ccccc12,outcome,[1],inactive
same,outcome,[2],inactive
same,outcome,[3],inactive
same,outcome,[4],inactive
same,outcome,[5],inactive
same,outcome,[9],inactive
same,outcome,[6],inactive
same,outcome,[8],inactive
CCC[N+](CCC)(CCC)CCC,outcome,[1],inactive
same,outcome,[2],inactive
same,outcome,[3],inactive
same,outcome,[4],inactive
same,outcome,[5],inactive
same,outcome,[6],inactive
Cc1ccccc1OP(=O)(Oc1ccccc1C)Oc1ccccc1C,outcome,[1],inactive
same,outcome,[2],inactive
same,outcome,[3],inactive
same,outcome,[5],inactive
same,outcome,[9],inactive
same,outcome,[6],inactive
same,outcome,[8],inactive
CC(C)(C#N)N=NC(C)(C)C#N,outcome,[1],inactive
same,outcome,[2],inactive
same,outcome,[3],inactive
same,outcome,[4],inactive
same,outcome,[5],inactive
same,outcome,[6],inactive
same,outcome,[7],inactive
CCCCCCCCCCCCCl,outcome,[1],inactive
same,outcome,[2],inactive
same,outcome,[3],inactive
same,outcome,[4],inactive
same,outcome,[5],inactive
same,outcome,[9],inactive
same,outcome,[7],inactive
same,outcome,[8],inactive
O=S1OC[C@@H]2[C@H](CO1)[C@]1(Cl)C(Cl)=C(Cl)[C@@]2(Cl)C1(Cl)Cl (stereo not given in full),outcome,[1],inactive
same,AC50,[2],67.1 µM (active)
same,outcome,[3],inactive
same,AC50,[4],84.1 µM (active)
same,outcome,[5],inactive
same,AC50,[9],83.6 µM (active)
same,outcome,[6],inactive
same,outcome,[7],inactive
same,outcome,[8],inactive
CCCCCCCCCCCCBr,outcome,[1],inactive
same,outcome,[2],inactive
same,outcome,[3],inactive
same,outcome,[4],inactive
same,outcome,[9],inactive
same,outcome,[6],inactive
same,outcome,[7],inactive
same,outcome,[8],inactive
CCCCCCCCCCCCN(C)C,outcome,[1],inactive
same,outcome,[2],inactive
same,outcome,[3],inactive
same,outcome,[4],inactive
same,outcome,[5],inactive
same,outcome,[9],inactive
same,outcome,[7],inactive
CN(N=O)C(N)=O,outcome,[1],inactive
same,outcome,[2],inactive
same,outcome,[3],inactive
same,outcome,[4],inactive
same,outcome,[5],inactive
same,outcome,[6],inactive
Cc1cc(SCc2sc(-c3ccc(C(F)(F)F)c(F)c3)nc2C)ccc1OCC(=O)O,outcome,[1],inactive
same,AC50,[2],15.2 µM (active)
same,AC50,[3],54.1 µM (active)
same,AC50,[4],35.3 µM (active)
same,AC50,[5],48.2 µM (active)
same,AC50,[9],11.9 µM (active)
same,AC50,[6],70.2 µM (active)
same,AC50,[7],40.6 µM (active)
same,AC50,[8],54.2 µM (active)
Cc1cc(-c2cc(C)c(N)c(C)c2)cc(C)c1N,outcome,[1],inactive
same,outcome,[2],inactive
same,outcome,[3],inactive
same,outcome,[4],inactive
same,outcome,[5],inactive
same,outcome,[9],inactive
same,outcome,[6],inactive
same,outcome,[7],inactive
same,outcome,[8],inactive
CC(C)(C)c1cc([N+](=O)[O-])cc(C(C)(C)C)c1O,outcome,[1],inactive
same,AC50,[2],46.1 µM (active)
same,AC50,[3],3.81 µM (active)
same,outcome,[4],inactive
same,AC50,[5],4.47 µM (active)
same,AC50,[9],46.1 µM (active)
same,outcome,[6],inactive
same,outcome,[7],inactive
same,AC50,[8],46.1 µM (active)
CCOC(=O)CC(=O)CCl,outcome,[1],inactive
same,outcome,[2],inactive
same,outcome,[3],inactive
same,outcome,[4],inactive
same,AC50,[5],77.9 µM (active)
same,outcome,[6],inactive
O=S(=O)(c1ccc(Cl)cc1)c1cc(Cl)c(Cl)cc1Cl,outcome,[1],inactive
same,outcome,[2],inactive
same,outcome,[3],inactive
same,outcome,[4],inactive
same,outcome,[5],inactive
same,outcome,[6],inactive
same,outcome,[7],inactive
same,outcome,[8],inactive
O=C(O)c1cc(I)cc(I)c1I,outcome,[1],inactive
same,outcome,[2],inactive
same,outcome,[3],inactive
same,outcome,[4],inactive
same,outcome,[9],inactive
same,outcome,[7],inactive
same,outcome,[8],inactive
O=[N+]([O-])c1ccccc1O,outcome,[1],inactive
same,outcome,[2],inactive
same,outcome,[3],inactive
same,outcome,[4],inactive
same,outcome,[9],inactive
same,outcome,[6],inactive
same,outcome,[7],inactive
O=NN1CCCCCCC1,outcome,[1],inactive
same,outcome,[2],inactive
same,outcome,[3],inactive
same,outcome,[5],inactive
same,outcome,[9],inactive
same,outcome,[6],inactive
same,outcome,[7],inactive
same,outcome,[8],inactive
Clc1cnc(Oc2ccc(Oc3ncc(Cl)cc3Cl)cc2)c(Cl)c1,outcome,[1],inactive
same,outcome,[2],inactive
same,outcome,[3],inactive
same,outcome,[4],inactive
same,outcome,[9],inactive
same,outcome,[6],inactive
same,outcome,[7],inactive
same,outcome,[8],inactive

# From PubChem BioAssay (EPA / NIEHS)
